Our source for the inhibition values is PubChem BioAssay AID778 (Sanford-Burnham Center for Chemical Genomics, 2007).

The campaign covered roughly 96,000 compounds. About 20,000 (21%) were called active. The list is a sample of the results. Values without a mark were called inactive.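 Rule for the calls: active = CYP2C19 inhibition above a set limit at 5 µM in the primary screen (cut at about 50% in these data); inactive = the rest.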

As a reminder, the inhibition is the change of the read-out against control, counted positive when it falls.

The experiment deals with Cytochrome P450 2C19 (Homo sapiens) (UniProt P33261). Put plainly: blockers of cytochrome P450 2C19 activity – biochemical, luminescence, ADME assay, primary screen (AID 778).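 Note: plate controls were negative control wells for no effect and 2.5 mM tranylcypromine positive control for full effect.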 As to conditions: CYP2C19 Supersomes, luciferin-H EGE luminescence, 30 min; at 5 µM; hits give high values.
Sequence of Cytochrome P450 2C19 (Homo sapiens) (P33261 whole entry, looked up): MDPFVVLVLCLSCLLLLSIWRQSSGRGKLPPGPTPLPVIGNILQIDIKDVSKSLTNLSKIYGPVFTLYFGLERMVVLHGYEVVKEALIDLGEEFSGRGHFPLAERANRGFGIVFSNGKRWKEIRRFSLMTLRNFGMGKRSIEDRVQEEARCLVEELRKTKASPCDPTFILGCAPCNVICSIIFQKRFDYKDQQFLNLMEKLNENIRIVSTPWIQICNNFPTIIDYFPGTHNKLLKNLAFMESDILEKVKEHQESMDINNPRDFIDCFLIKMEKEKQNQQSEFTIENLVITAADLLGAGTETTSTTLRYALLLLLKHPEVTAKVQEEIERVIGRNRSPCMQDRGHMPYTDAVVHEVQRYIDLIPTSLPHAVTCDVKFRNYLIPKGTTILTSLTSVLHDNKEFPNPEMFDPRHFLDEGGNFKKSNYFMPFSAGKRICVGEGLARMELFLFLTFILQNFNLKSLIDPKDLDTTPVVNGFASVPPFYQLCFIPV
For `CCN(CC)CCCNC(=O)CCc1ccccc1`, the inhibition is 7.3%.
Take `Cc1cc([N+](=O)[O-])ccc1NCc1cccc([N+](=O)[O-])c1`: the inhibition is -3.5%.
The figure for `COc1ccc([N+](=O)[O-])cc1NC(=O)CCc1ccccc1` is 63.7% (active); for `Cc1ccc(F)c(NC(=O)CCc2ccccc2)c1` it is 65.2% (active); for `COc1ccc(OC)c(NC(=O)CC(Cc2ccccc2OC)C(=O)O)c1` (centres undefined) it is 1.6%.
The same measure for `CCn1ncc(Br)c1C(=O)Nc1cc(C)ccc1F`: 24%; for `CCC(C)(C)c1ccc(Oc2ccc(NC(=O)COC(=O)C3=COCCO3)cc2)cc1`: 49.9%; for `Cc1ccc(C(=O)N/C(=C/c2ccco2)C(=O)NCCc2c[nH]c3ccccc23)cc1C`: 39.8%.
The same measure for `CCOC(=O)N1CCN(C(=O)C2CCN(c3ncnc4c3sc3cccc(F)c34)CC2)CC1`: 24.8%; for `CC1=C2C(=O)OC(c3ccoc3)C2(C)CCC1` (centres undefined): 78.1% (active).
Take `CC(C)C(=O)N1c2ccccc2NC2=C(C(=O)CCC2)C1c1ccc(N(C)C)cc1` (centres undefined): the inhibition is 8.1%.
`COC(=O)C(C)C1Sc2ccccc2NC1=O` (centres undefined): the inhibition was 44.9%.
The same measure for `Cn1c(=O)c(=O)n(C)c2cc(S(=O)(=O)NCCc3ccccc3)ccc21`: 6.1%; for `O=C(COc1ccc(S(=O)(=O)NCCc2ccccc2)cc1)N1CCCC1`: 81.4% (active).
For the molecule `O=C(COc1ccc(/C=N/NS(=O)(=O)c2ccccc2)cc1)NCCc1ccccc1`, the inhibition is -0.6%.
On to `O=C(COc1ccc(Cl)cc1)N1CCN(S(=O)(=O)c2ccc(Cl)cc2)CC1`, for which the inhibition is -21%.
The same measure for `COC(=O)[C@H](Cc1ccccc1)NC(=O)Nc1ccc(S(N)(=O)=O)cc1`: -4.1%.
`CC(=O)Nc1ccc(S(=O)(=O)NCCc2ccccc2)cc1`: the inhibition is 90.7% (active).
The same measure for `Cc1nn(-c2ccccc2)c2sc(C(=O)N(Cc3ccco3)C(C)C(=O)NC(C)(C)C)cc12` (centres undefined): 33.9%; for `FC(F)(F)c1nc2ccccc2nc1N/N=C/c1ccc(Cl)cc1`: 16.6%; for `CCC(=O)N(C)C(c1ccccc1Cl)c1nnnn1-c1c(C)cccc1C` (centres undefined): 11.1%.
On to `Cn1c(=NC(=O)CSCC(=O)N2CCOCC2)sc2ccccc21`, for which the inhibition was 46.6%.
As for `COc1ccccc1NC(=O)CN1CCN(S(=O)(=O)c2ccc(Br)cc2)CC1`, the inhibition is 34%.
Turning to `COc1cc(OC)c(C(=O)NC2CCCCCC2)cc1OC`, the inhibition is 43.7%.
The same measure for `FC(F)(F)c1cc(-c2ccco2)nc(N2CCOCC2)n1`: -16.1%; for `O=S(=O)(c1ccc(Sc2nnc3ccccn23)nc1)N1CCOCC1`: 13.2%; for `O=C(NCc1ccccc1)C1C(=O)N(Cc2ccccc2)C(=O)C1C1(O)CCCC1` (centres undefined): 91.9% (active).
The figure for `COc1ccc(OC)c(NC(=O)CSc2nc3cccnc3n2C)c1` is 40.2%; for `CCn1c(SCc2ccc(C)cc2)nnc1-c1nn(-c2ccccc2)ccc1=O` it is -0.8%.
For `Cn1c(Cc2csc(N)n2)nnc1SC/C=C/c1ccccc1`, the inhibition was 61.6% (active).
The figure for `Cc1ccc(N2C(=O)CC(Sc3ncn[nH]3)C2=O)cc1` (centres undefined) is 5.4%; for `CC1CCc2c(sc3c2C2=NS(=O)(=O)CCN2C=N3)C1` (centres undefined) it is -10%; for `Cc1cccc(NC(=O)/C(=C\c2ccco2)NC(=O)c2ccccc2)c1` it is 13.6%.
The same measure for `CCOC(=O)Nc1ccccc1N1C(=O)c2ccccc2C1=O`: 1.6%.
Regarding `O=C(Nc1nccs1)C1CCN(S(=O)(=O)c2ccc(Cl)c(C(F)(F)F)c2)CC1`, the inhibition was 36.3%.
As to `CCOc1ccccc1NC(=O)C12CC3CC(C1)CC(c1ccc(C)cc1)(C3)C2`, the inhibition was 51.9% (active).
The same measure for `COc1ccc(C(=O)Nc2ncc3c(n2)-c2ccccc2CC3)cc1`: 5.2%; for `O=C1CC2(CCCCC2)Oc2ccc(OCC(=O)N3CCOCC3)cc21`: -3.8%; for `Cc1ccc(N2C(=O)c3ccccc3C2(O)c2ncc[nH]2)cc1` (centres undefined): 5.2%.
The same measure for `Cc1ccc2c(CSc3nncs3)cc(=O)oc2c1`: 86.8% (active); for `C=CCNC(=O)CCCOc1cccc(C)c1`: 17.5%; for `COc1ccccc1NC(=O)CSc1nnc(-c2ccoc2C)n1CCc1ccccc1`: 59.8% (active).
As for `COc1ccc(CCN(C)CCN2C(=O)c3ccccc3C2=O)cc1OC`, the inhibition is 2.8%.
On to `CCOc1ccc(NC(=O)c2ccccc2NS(C)(=O)=O)cc1`, for which the inhibition is 16.2%.
The same measure for `CCC(C(=O)NCc1ccc(OC)cc1)n1nc(C)n2c(cc3occc32)c1=O` (centres undefined): 58.8% (active); for `O=C(CCSCCc1ccccn1)Nc1nccs1`: 82.6% (active).
The figure for `CC1(c2ccccc2Cl)NC(=O)N(CC(=O)NC(=O)NCc2ccco2)C1=O` (centres undefined) is 22.5%.
For `O=c1cc(CSc2ccc(Cl)cc2)nc(N2CCOCC2)[nH]1`, the inhibition is 38.8%.
The figure for `Cc1ccc(C(C(=O)NCc2ccco2)N(CC2CCCO2)C(=O)Cn2nnc3ccccc32)cc1` (centres undefined) is 17.2%.
The same measure for `COc1cc(NC(=O)N2CCOCC2)cc(OC)c1`: -9.7%; for `Cc1ccc(S(=O)(=O)C(C#N)c2nc3ccccc3nc2N2CCCC2)cc1C` (centres undefined): 96.8% (active).
The figure for `O=c1[nH]c(-c2ccccc2)c(-c2ccccc2)[nH]1` is 1.3%; for `O=[N+]([O-])c1ccccc1/C=N/n1c(COc2ccccc2)n[nH]c1=S` it is 8.1%.
With `COC(=O)c1ccc(CSc2nncn2C)cc1`, the inhibition was 39.9%.
The figure for `CN(C(=O)CSc1nnnn1-c1ccccc1)C1CCCCC1` is 71.1% (active); for `COc1ccc(-c2cc(C(=O)NCc3ccco3)no2)cc1OC` it is -19.3%; for `Cc1[nH]c2ccccc2c1C(=O)COC(=O)C(C)C` it is 25.9%.
Take `CC1CCCC(NC(=O)CSc2nccn2C)C1C` (centres undefined): the inhibition was 97.2% (active).
The figure for `Cc1cc(-n2nc(C)cc2C)n2nc(C)c(-c3ccccc3)c2n1` is 21.4%; for `CCOc1ccccc1N(CC(=O)Nc1ccccc1C(=O)OC)S(C)(=O)=O` it is 14.5%; for `CCC(=O)c1ccc(OCC(O)CN2CCN(c3cccc(C(F)(F)F)c3)CC2)cc1` (centres undefined) it is 25.5%.
The figure for `C=C1c2cc(CC)ccc2NC(=O)N1c1ccc(C)cc1` is 32.6%; for `Cn1c(CN2CCOCC2)nc2cc(NC(=O)c3ccc(Cl)cc3)ccc21` it is 4.8%.
`COc1ccc(NC(=O)CN(C)S(=O)(=O)c2ccccc2)cc1OC`: the inhibition was 25.7%.
The figure for `COc1cc2c(cc1OC)CN(C(=O)c1cc(=O)c3ccccc3o1)CC2` is 19.7%.
`COC(=O)Nc1ncc(CN2CCCCC2)s1`: the inhibition is -1.3%.
The same measure for `Cc1nn(-c2ccccc2)c2c1C(=O)NC(=O)C(C)(C)C2`: 28%.
The figure for `CCCCN(CC)CCNC(=O)c1[nH]c(C)c(C(C)=O)c1C` is -8%.
The figure for `N=c1n(Cc2ccc(Cl)cc2)c2ccccc2n1CC(O)c1ccco1` (centres undefined) is 83.1% (active); for `Cc1ccn2cc(-c3nonc3C)cc2c1` it is 50.1% (active); for `COc1ccc(Cc2nnc(NS(=O)(=O)Cc3ccccc3)s2)cc1` it is 9%.
As to `CCOc1ccc(C(C)C)cc1S(=O)(=O)n1nc(C)cc1C`, the inhibition is 73.6% (active).
The same measure for `O=C(Nc1c(C(=O)N2CCCCC2)cnn1-c1ccccc1)c1ccco1`: -7.8%; for `CCOC(=O)c1c(NC(=S)Nc2ccccc2)sc2c1CCN(C)C2`: 26.5%; for `O=C(NCCC1=CCCCC1)C1CCN(Cc2cnn(-c3ccccc3)c2-n2cccc2)CC1`: 25.4%.
The same measure for `Cc1ccc(C(=O)CSc2nnc(Cn3nnc4ccccc43)n2C)cc1`: 13.9%; for `COc1ccc(C(=O)CN(C(=O)c2ccc(Cl)cc2)N2C(=O)c3ccccc3C2=O)cc1`: 36%.
The figure for `CCOC(=O)c1cnc(-n2nc(C)cc2C)nc1-n1nc(C)cc1C` is 5.2%; for `O=C(CS(=O)(=O)c1cn(Cc2ccc(Cl)cc2)c2ccccc12)N1CCOCC1` it is 35.4%.
On to `COc1cc(OC)cc(-c2cc3nc(C4CCN(C(=O)OC(C)(C)C)CC4)cc(=O)n3[nH]2)c1`, for which the inhibition was 2.8%.
With `CCOc1ccccc1N=C1NC(=O)CS1`, the inhibition was -12.1%.
The same measure for `COc1ccc(-n2c(C)cc(C(=O)CSc3nnc(-c4cccs4)o3)c2C)cc1`: 83.2% (active).
The same measure for `CN(C)c1nc(N)nc(CSc2nnnn2-c2cccc3ccccc23)n1`: 24.3%.
`CCN1C(=O)/C(=C\N2CCN(c3ccccc3)CC2)SC1=S`: the inhibition is 17.4%.
Regarding `COc1ccc2c(c1)CCc1c(C(=O)Nc3c(C)n(C)n(-c4ccccc4)c3=O)noc1-2`, the inhibition was 25.7%.
For `Cc1ccc(-n2c(N)c(C(=O)N3CCOCC3)sc2=S)c(C)c1`, the inhibition is 20.4%.
As to `CSCCC(C(=O)NC1=NCCS1)N1C(=O)c2ccccc2C1=O` (centres undefined), the inhibition is 17.5%.
Turning to `O=C1CC(c2cccc(Br)c2)C2=C(CCCC2=O)N1` (centres undefined), the inhibition was 11.9%.
`CCC(=O)Oc1cccc(C(=O)Nc2ccc(-c3nnc(-c4ccco4)o3)cc2)c1`: the inhibition was 48.6%.
The figure for `CCOC(=O)C1CCc2nc3ccccc3c(=O)n21` (centres undefined) is 17.8%; for `COc1ccc2c(c1)OC(O)(C(F)(F)C(F)F)CC2=O` (centres undefined) it is 47.3%; for `CC1OC2C(OC1C)N(S(C)(=O)=O)CCN2S(C)(=O)=O` (centres undefined) it is -4.8%.
For the molecule `C[C@H](NC(=O)OC(C)(C)C)c1nnc(SCC(=O)Nc2ccc(Br)cc2)o1`, the inhibition is 62.5% (active).
Take `COc1ccc(CCNC(=O)CCCCn2c(=O)[nH]c3ccccc3c2=O)cc1OC`: the inhibition is 16.8%.
The figure for `O=C(CN1CCOCC1)Nc1ccc(NC(=O)CN2CCOCC2)c(Cl)c1` is -2.2%.
As to `CCOC(=O)N1CCN(C(=O)c2cc3c(-c4ccc(Cl)cc4)nn(C)c3s2)CC1`, the inhibition was 9.1%.
The figure for `S=c1[nH]nc(-c2ccc(Cl)cc2)n1CC1CCCO1` (centres undefined) is 41.3%; for `Cc1ccnc(N2CCCC(C(=O)Nc3cc(F)ccc3C)C2)n1` (centres undefined) it is 99.2% (active).
For the molecule `CN(C(=O)COc1nnc(-c2cccs2)c(-c2cccs2)n1)c1ccccc1`, the inhibition is 75.5% (active).
